PubChem BioAssay (Tox21)
Results filed as inconclusive are left out. The source made the active and inactive calls. Unless noted, calls follow the shape of the full dose curve.

Tests used:
[1] = Nuclear factor erythroid 2-related factor 2/antioxidant responsive element (Nrf2/ARE) small molecule agonists: qHTS cell viability counter screen in human keratinocytes (AID 1919968; active = well fitted curve in the direction sought with a large enough effect in the repeat runs; an effect the other way counts as inactive or inconclusive; also: nearly all actives have a fitted effect of over 55% in size; also: potency is read from the fitted curve at half-maximal effect)
In short: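 Viability counter-screen: KeratinoSens reporter cells, DMSO-delivered compounds, 23 h at 37 C, CellTiter-Fluor fluorescence.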

[2] = Nuclear factor erythroid 2-related factor 2/antioxidant responsive element (Nrf2/ARE) small molecule agonists: luciferase reporter gene qHTS assay in human keratinocytes (AID 1919969); also: nearly all actives have a fitted effect of over 35% in size
[3] = molecular target: Gonadotropin-releasing hormone receptor (Homo sapiens) (UniProt P30968); experiment: Human gonadotropin-releasing hormone receptor (GnRHR) small molecule agonists, calcium flux assay in GnRHR-HEK293 cells (AID 1920063); also: nearly all actives have a fitted effect of over 35% in size
Gonadotropin-releasing hormone receptor (Homo sapiens), sequence (P30968 whole entry, looked up): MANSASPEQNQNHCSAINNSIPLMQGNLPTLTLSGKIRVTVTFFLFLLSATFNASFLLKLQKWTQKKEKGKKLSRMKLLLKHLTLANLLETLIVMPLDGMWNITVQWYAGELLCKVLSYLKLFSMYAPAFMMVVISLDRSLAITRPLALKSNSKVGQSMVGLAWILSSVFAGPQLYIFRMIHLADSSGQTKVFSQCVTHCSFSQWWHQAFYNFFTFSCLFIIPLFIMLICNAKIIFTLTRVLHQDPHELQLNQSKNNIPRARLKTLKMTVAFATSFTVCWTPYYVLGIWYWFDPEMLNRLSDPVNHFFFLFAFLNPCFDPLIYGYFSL
In short: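 Tox21-format agonist screen using human GnRHR-expressing HEK293 cells and a fluorescent calcium dye; kinetic 3-min fluorescence reading after compound addition, 15-point concentration series run in triplicate.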

[4] = p53 small molecule agonists, cell-based qHTS assay with human liver microsomes: qHTS cell viability counter screen (AID 1963579); also: nearly all actives have a fitted effect of over 45% in size
In short: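 In this multiplexed counter screen, the reporter plates were subsequently treated with CellTiter-Glo so that cell viability, reflected by luminescence, could be recorded for p53RE-bla cells dosed 16 h with compounds under microsomal activation (HLM and NADPH).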

[5] = p53 small molecule agonists, cell-based qHTS assay with rat liver microsomes: qHTS cell viability counter screen (AID 1963580); also: nearly all actives have a fitted effect of over 45% in size
In short: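 Intracellular ATP, by CellTiter-Glo luminescence, defines viability. HCT-116 p53RE-bla cells, 4,000 per well, were compound-treated in the presence of rat liver microsomes and NADPH for 16 h at 37 C.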

[6] = molecular target: 5-hydroxytryptamine receptor 2A (Homo sapiens) (UniProt P28223); experiment: 5-hydroxytryptamine receptor 2A (HTR2A) small molecule antagonists, cell-based qHTS assay (AID 1963586); also: nearly all actives have a fitted effect of over 45% in size; also: potency is read from the fitted curve at half-maximal effect
5-hydroxytryptamine receptor 2A (Homo sapiens), sequence (P28223 whole entry, looked up): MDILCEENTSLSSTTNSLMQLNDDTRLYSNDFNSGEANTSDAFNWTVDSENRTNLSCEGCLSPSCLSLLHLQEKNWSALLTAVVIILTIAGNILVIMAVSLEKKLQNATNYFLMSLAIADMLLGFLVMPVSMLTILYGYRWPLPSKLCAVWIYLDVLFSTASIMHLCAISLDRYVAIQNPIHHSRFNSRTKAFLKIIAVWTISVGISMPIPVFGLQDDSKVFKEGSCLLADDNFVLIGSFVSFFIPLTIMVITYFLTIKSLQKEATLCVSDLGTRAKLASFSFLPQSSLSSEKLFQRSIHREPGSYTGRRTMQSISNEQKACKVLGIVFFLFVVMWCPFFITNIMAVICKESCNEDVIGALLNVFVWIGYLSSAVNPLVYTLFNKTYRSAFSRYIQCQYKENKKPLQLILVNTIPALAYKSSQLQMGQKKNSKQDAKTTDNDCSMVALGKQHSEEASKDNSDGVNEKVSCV
In short: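 Antagonist-mode intracellular calcium assay: DOI (4 nM) added after 5 min compound pre-incubation at room temperature to dye-loaded HTR2A-CHO cells. Fluorescence followed for 3 min, sampled every second.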

[7] = molecular target: Muscarinic acetylcholine receptor M1 (Homo sapiens) (UniProt P11229); experiment: Cholinergic receptor muscarinic 1 (CHRM1) small molecule antagonists, cell-based qHTS assay (AID 1963588); also: nearly all actives have a fitted effect of over 40% in size; also: potency is read from the fitted curve at half-maximal effect
Muscarinic acetylcholine receptor M1 (Homo sapiens), sequence (P11229 whole entry, looked up): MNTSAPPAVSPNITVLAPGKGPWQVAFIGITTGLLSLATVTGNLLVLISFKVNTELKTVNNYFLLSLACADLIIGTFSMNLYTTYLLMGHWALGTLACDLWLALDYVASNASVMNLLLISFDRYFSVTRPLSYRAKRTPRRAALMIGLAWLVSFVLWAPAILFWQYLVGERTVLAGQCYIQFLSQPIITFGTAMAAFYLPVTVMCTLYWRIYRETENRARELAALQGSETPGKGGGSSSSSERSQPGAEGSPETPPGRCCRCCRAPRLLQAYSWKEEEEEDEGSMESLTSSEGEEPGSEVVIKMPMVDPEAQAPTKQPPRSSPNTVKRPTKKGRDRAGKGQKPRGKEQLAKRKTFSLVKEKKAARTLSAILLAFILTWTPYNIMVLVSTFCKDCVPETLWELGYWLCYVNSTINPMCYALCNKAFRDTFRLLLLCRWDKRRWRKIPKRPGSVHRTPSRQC
In short: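 CHRM1-CHO calcium-flux assay, antagonist mode. Cells were seeded 18 h, dye-loaded 1 h at 37 C and given compound for 5 min at RT, then acetylcholine was added at 50nM. FDSS fluorescence was read 3 min; 15 concentrations, three runs.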

[8] = molecular target: Muscarinic acetylcholine receptor M1 (Homo sapiens) (UniProt P11229); experiment: Cholinergic receptor muscarinic 1 (CHRM1) small molecule agonists, cell-based qHTS assay (AID 1963589); also: nearly all actives have a fitted effect of over 35% in size
In short: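 Stable CHRM1-CHO cells (human receptor) were incubated 18 h, dye-loaded for 1 h at 37 C and exposed to test compounds for agonist activity, with calcium-dependent fluorescence followed kinetically.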

[9] = molecular target: Beta-2 adrenergic receptor (Homo sapiens) (UniProt P07550); experiment: Adrenergic beta2 receptor (ADRB2) small molecule antagonists, cell-based qHTS assay (AID 1963592); also: series mostly up to about 92 µM; nearly all actives have a fitted effect of over 50% in size
Beta-2 adrenergic receptor (Homo sapiens), sequence (P07550 whole entry, looked up): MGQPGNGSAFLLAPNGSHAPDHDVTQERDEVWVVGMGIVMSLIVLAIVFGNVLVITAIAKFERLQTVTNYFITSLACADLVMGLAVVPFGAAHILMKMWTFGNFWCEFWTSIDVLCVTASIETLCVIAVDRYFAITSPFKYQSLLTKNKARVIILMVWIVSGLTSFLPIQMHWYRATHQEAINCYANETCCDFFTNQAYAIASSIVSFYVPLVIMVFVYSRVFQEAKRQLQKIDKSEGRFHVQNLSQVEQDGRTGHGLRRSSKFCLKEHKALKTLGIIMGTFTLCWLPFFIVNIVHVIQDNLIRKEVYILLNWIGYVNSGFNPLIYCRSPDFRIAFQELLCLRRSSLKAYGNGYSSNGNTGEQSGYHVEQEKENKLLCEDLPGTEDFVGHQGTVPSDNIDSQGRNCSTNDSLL
In short: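 Cells (CHO, stable ADRB2 overexpression) incubated 18-20hr at 37C; compounds added from DMSO; agonist mix (1nM isoproterenol, 100uM IBMX, 25uM Ro-20-1724) added; 0.5hr RT; d2-cAMP and anti-cAMP-cryptate added; 1hr RT; 665/615 nm read.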

[10] = molecular target: Beta-2 adrenergic receptor (Homo sapiens) (UniProt P07550); experiment: Adrenergic beta2 receptor (ADRB2) small molecule agonists, cell-based qHTS assay (AID 1963593);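 also: CHO cells stably overexpressing human ADRB2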
In short: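 CHO cells stably over-expressing ADRB2 were plated overnight at 37C, then dosed with compounds plus a stimulation mix containing 100uM IBMX and 25uM Ro-20-1724 for 0.5hr at room temperature. cAMP was measured by HTRF competition, 1hr.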

[11] = molecular target: D(2) dopamine receptor (Homo sapiens) (UniProt P14416); experiment: Dopamine D2 receptor (DRD2) small molecule agonists, cell-based qHTS assay (AID 1963594); also: nearly all actives have a fitted effect of over 35% in size
D(2) dopamine receptor (Homo sapiens), sequence (P14416 whole entry, looked up): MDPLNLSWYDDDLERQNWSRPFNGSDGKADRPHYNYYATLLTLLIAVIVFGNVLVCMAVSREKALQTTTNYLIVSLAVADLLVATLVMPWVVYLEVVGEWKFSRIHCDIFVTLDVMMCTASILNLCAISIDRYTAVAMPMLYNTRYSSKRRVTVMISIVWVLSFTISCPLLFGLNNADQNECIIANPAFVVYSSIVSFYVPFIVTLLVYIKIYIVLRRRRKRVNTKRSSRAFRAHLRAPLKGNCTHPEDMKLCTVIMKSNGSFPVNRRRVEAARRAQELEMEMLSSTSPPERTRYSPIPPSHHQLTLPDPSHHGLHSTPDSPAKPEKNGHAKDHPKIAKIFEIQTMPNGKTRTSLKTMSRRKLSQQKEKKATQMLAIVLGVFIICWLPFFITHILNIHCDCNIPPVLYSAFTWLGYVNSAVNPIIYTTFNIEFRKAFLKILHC
In short: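 cAMP accumulation in DRD2-HEK293 cells measured by HTRF after 1 h detection; compounds added 10 min before NKH477 (200nM […]) forskolin-analogue stimulation, 30 min at room temperature, with Ro20-1724 present at 0.1 mM final.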

[12] = molecular target: D(2) dopamine receptor (Homo sapiens) (UniProt P14416); experiment: Dopamine D2 receptor (DRD2) small molecule antagonists, cell-based qHTS assay (AID 1963595; active = well fitted inhibition curve with a large enough effect in the signal ratio in the repeat runs, with a control signal flat; the % refers to the signal ratio)
In short: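 HTRF cAMP read-out at 665 and 620 nm emission (340 nm excitation). Antagonist mode: compounds were tested against 12 nM quinpirole in DRD2-HEK293 cells, with 200 nM NKH477 raising cAMP and 0.1 mM Ro20-1724 blocking its breakdown.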

[13] = molecular target: KiSS-1 receptor (Homo sapiens) (UniProt Q969F8); experiment: Human kisspeptin (KISS1R) small molecule agonists, calcium flux assay in KISS1R-HEK293 cells (AID 1920064; active = well fitted curve in the direction sought with a large enough effect in the repeat runs; an effect the other way counts as inactive or inconclusive)
KiSS-1 receptor (Homo sapiens), sequence (Q969F8 whole entry, looked up): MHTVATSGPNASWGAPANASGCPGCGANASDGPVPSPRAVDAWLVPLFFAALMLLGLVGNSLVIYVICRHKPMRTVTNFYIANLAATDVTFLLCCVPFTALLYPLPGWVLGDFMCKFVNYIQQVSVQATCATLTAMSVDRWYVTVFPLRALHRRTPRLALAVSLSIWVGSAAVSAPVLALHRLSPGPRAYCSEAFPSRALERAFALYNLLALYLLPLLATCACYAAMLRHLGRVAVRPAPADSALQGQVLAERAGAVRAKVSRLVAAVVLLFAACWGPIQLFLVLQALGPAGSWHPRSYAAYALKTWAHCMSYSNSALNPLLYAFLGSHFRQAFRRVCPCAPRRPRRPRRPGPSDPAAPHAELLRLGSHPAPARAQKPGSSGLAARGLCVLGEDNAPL
In short: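 Intracellular calcium mobilization in KISS1R-HEK293 cells was recorded by fluorescence (Ex/Em 480/540) for 3 min following compound addition to cells pre-loaded 1 h with calcium dye.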

[14] = G protein-coupled receptor (GPCR) small molecule agonists, calcium flux assay: HEK293 wild type cell line counter screen (AID 1920065)
In short: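 In this agonist-mode screen, ATP is the positive control and DMSO the vehicle. Cells grow 18 h before a 1 h dye incubation at 37 C; signal is taken at Ex/Em 480/540 over 3 min.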

[15] = p53 small molecule agonists, cell-based qHTS assay with human liver microsomes (AID 1963577);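 also: p53 response element beta-lactamase reporter cells with liver microsomes plus NADPH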
In short: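 16 h, 37 C exposure of p53RE-bla cells to compounds with human liver microsomes and NADPH (0.5 mg/mL final each); detection via LiveBLAzer mixture, 2 h dark at room temperature.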

[16] = p53 small molecule agonists, cell-based qHTS assay with rat liver microsomes (AID 1963578)
In short: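 With rat liver microsomes and NADPH present (0.5 mg/mL final each), p53RE-bla cells are treated with compound for 16 h at 37 C. LiveBLAzer detection mixture is then applied for 2 h at room temperature in the dark.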

[17] = p53 small molecule agonists, cell-based qHTS assay: qHTS cell viability counter screen (AID 1963581); also: nearly all actives have a fitted effect of over 45% in size; also: potency is read from the fitted curve at half-maximal effect
In short: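 Compounds are pinned onto HCT-116 p53RE-bla cells and left 16 h at 37 C. Following the reporter FRET read, ATP is quantified by CellTiter-Glo luminescence after 30 min at room temperature.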

[18] = molecular target: 5-hydroxytryptamine receptor 2A (Homo sapiens) (UniProt P28223); experiment: 5-hydroxytryptamine receptor 2A (HTR2A) small molecule agonists, cell-based qHTS assay (AID 1963587); also: nearly all actives have a fitted effect of over 30% in size; also: potency is read from the fitted curve at half-maximal effect
In short: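 Kinetic calcium-flux fluorescence (2 min, 1 sec intervals) after compound addition in agonist mode. HTR2A-CHO cells were cultured 18 h, then dye-loaded 1 h at 37 C.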

[19] = cAMP Responsive Elements (CRE) small molecule antagonists, cell-based qHTS assay (AID 1963591; active = well fitted inhibition curve with a large enough effect in the signal ratio in the repeat runs, not every such curve was filed as active; the % refers to the signal ratio)
In short: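 qHTS in CRE-bla HEK 293T cells: compound in DMSO, then 0.25 uM NKH477 (final), 3 h at 37 °C/5% CO2; beta-lactamase FRET read-out after 2 h substrate incubation.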

[20] = cAMP Responsive Elements (CRE) small molecule agonists, cell-based qHTS assay (AID 1963590)
In short: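 FRET-based beta-lactamase readout (LiveBLAzer B/G, 2 h RT) quantified CRE activation in HEK 293T CRE-bla cells after 3 h treatment with DMSO-dissolved compounds.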

Measured: Potency

O=C1Cc2ccccc2N1c1c(Cl)cccc1Cl
not listed: [13] | [14] | [15] | [16] | [17] | [18] | [19] | [20]
inactive: all other assays above

C[C@H](CCC(=O)O)[C@H]1CC[C@H]2[C@@H]3CC[C@@H]4C[C@H](O)CC[C@]4(C)[C@H]3CC[C@]12C
active: [18] 24.4 µM
not listed: [3] | [6] | [20]
inactive: all other assays above

CCCCCCOc1ccccc1C(N)=O
not listed: [3] | [4] | [6] | [8] | [10] | [18] | [20]
inactive: all other assays above

C[C@H](CCC(=O)O)[C@H]1CC[C@H]2[C@@H]3CC[C@@H]4C[C@H](O)CC[C@]4(C)[C@H]3C[C@H](O)[C@]12C
not listed: [3] | [5] | [7] | [8] | [10] | [19] | [20]
inactive: all other assays above

O=C1NC(=O)c2cc([N+](=O)[O-])ccc21
active: [18] 55.4 µM
not listed: [3] | [10]
inactive: all other assays above

CCCCCCCCCCCCOCCOCCOCCOCCOCCOCCOCCOCCOCCO
active: [1] 29.8 µM | [7] 9.18 µM
not listed: [3] | [4] | [6] | [11] | [19] | [20]
inactive: all other assays above

Cc1cc2c(C(C)C)c(O)c(O)c(C=O)c2c(O)c1-c1c(C)cc2c(C(C)C)c(O)c(O)c(C=O)c2c1O
active: [1] 10.6 µM | [17] 11.2 µM
inactive: [2] | [13] | [14] | [15] | [16] | [7] | [8] | [9] | [11]

COCC(=O)O[C@]1(CCN(C)CCCc2nc3ccccc3[nH]2)CCc2cc(F)ccc2[C@@H]1C(C)C
active: [1] 23.7 µM | [6] 5.16 µM
not listed: [3] | [10] | [17] | [19] | [20]
inactive: all other assays above
